Only some compounds are listed: those with a hit (about 2.9% of all), similar ones and a draw of the others.
KKLEB tox: CF airway cell cytotoxicity counter-screen | KKLEB CF airway cells viability, ATPlite luminescence, overnight; active compounds read low; cells stimulated with P. aeruginosa culture filtrate | actives 0.36% (n = 360,000) | activity change (cytotoxicity), % at 5 µM;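 active = corrected activity change at or below -50% at 5 µM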
MITF TRPM1 inh: MITF TRPM1 promoter inhibition in SK-MEL-5 cells; SK-MEL-5 TRPM1 promoter luciferase, 24 h; inhibition, % at 12.5 µM; actives 0.83% (n = 330,000);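 active = mean inhibition across replicates of 60% or more, whatever share of single replicates reaches that level; inconclusive = some that reach 60%, reason not given; inactive = mean inhibition across replicates below 60%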
CF NFkB inh: inhibitors of cystic fibrosis induced NF-kB; KKLEB NF-kB-GFP reporter, PAF-induced, GFP fluorescence overnight; inhibition, % at 5 µM; AID 588850; actives 0.86% (n = 360,000);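 active = at least 50% inhibition at 5 µM, scaled per plate between neutral and stimulator controls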;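 note: PAF is a Pseudomonas aeruginosa culture filtrate used as stimulus; plate controls were PAF-stimulated DMSO wells for no effect and unstimulated DMSO wells for full effect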
Shn3 3UTR inh: reduces Shn3 3'UTR luciferase signal in osteoblasts | AID 588674 | inhibition, % at 12.5 µM | actives 0.52% (n = 360,000) | Clone20 osteoblast Shn3 3'UTR firefly luciferase, 24 h;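 active = mean inhibition of at least 75% with every replicate also reaching 75%; inconclusive = mean inhibition at least 75% but some replicate below; inactive = mean inhibition below 75%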;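 note: 0% = median of neutral control wells and 100% = pilot-screen positive control compound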
LMP1 NFkB inh: Epstein-Barr LMP1 NF-kappaB reporter inhibition; LMP1-induced NF-kappaB luciferase reporter cells, luminescence; inhibition, % at 12.5 µM; actives 0.69% (n = 350,000); AID 504558; in the data active = inhibition above about 41%; inconclusive = no clear call, values can overlap the other calls;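 note: 0% = neutral control wells and 100% = reference inhibitor control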
Peg3 promoter: Peg3 promoter activity inhibition; actives 1.7% (n = 360,000); AID 588405; inhibition, % at 20 µM; HeLa PEG-Prom luciferase reporter, luminescence, overnight;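 active = inhibition of at least 50% at 20 µM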
Numbers without * were called inactive.

What do the screens show for `O=C(O)c1cccc(S(=O)(=O)Nc2ccc([N+](=O)[O-])cc2O)c1`?
KKLEB tox: 2.5; MITF TRPM1 inh: 0.0; CF NFkB inh: -2.2; LMP1 NFkB inh: -1.7; Peg3 promoter: 4.4

What do the screens show for `CC(=O)NC(c1ccc(F)c(F)c1)c1nc(-c2ccc3c(c2)OCO3)cs1` (stereo not drawn)?
KKLEB tox: 7.3; CF NFkB inh: -28.6; Shn3 3UTR inh: 3.0; Peg3 promoter: -9.0

What do the screens show for `COc1c(Cl)cc(Cl)cc1/C=C/C(=O)c1ccc(NC(=O)c2cccs2)cc1`?
KKLEB tox: -82.1*; MITF TRPM1 inh: 68.1*; CF NFkB inh: 87.5*; Shn3 3UTR inh: 68.9; LMP1 NFkB inh: -46.5; Peg3 promoter: 100.3*

What do the screens show for `CN(C)CCCN(C(=O)CCc1ccccc1)c1nc2c(F)cccc2s1`?
KKLEB tox: -21.9; MITF TRPM1 inh: -1.7; CF NFkB inh: 26.8; Shn3 3UTR inh: 4.5; LMP1 NFkB inh: 10.0; Peg3 promoter: -10.5

Results for O=C1C(=O)c2ccccc2C(O)=C1CCCCl ?
KKLEB tox: -25.3; MITF TRPM1 inh: 78.0*; CF NFkB inh: 79.0*; Shn3 3UTR inh: 14.3; LMP1 NFkB inh: 0.3; Peg3 promoter: 40.4

How did CCc1ccc(C(O)c2ncc(-c3cccc(OC)c3)[nH]2)cc1 (stereo not drawn) do in these assays?
KKLEB tox: -2.0; CF NFkB inh: 11.8; Shn3 3UTR inh: 22.6; Peg3 promoter: -12.0

How did N/C(=N\OC(=O)c1cccc2ccccc12)c1ccccn1 do in these assays?
KKLEB tox: -16.6; MITF TRPM1 inh: -26.2; CF NFkB inh: -7.4; Shn3 3UTR inh: -56.5; LMP1 NFkB inh: -16.7; Peg3 promoter: 82.7*

Results for O=c1c2c3nc4ccccc4nc3n(-c3ccc4c(c3)OCCO4)c2ncn1C1CCCC1 ?
KKLEB tox: -11.8; MITF TRPM1 inh: 82.3*; CF NFkB inh: 16.3; Shn3 3UTR inh: 8.9; LMP1 NFkB inh: -4.9; Peg3 promoter: 58.7*

How did C=CCC1(CC=C)CCCN1C(=O)c1ccc2oc(CCCC)nc2c1 do in these assays?
KKLEB tox: -8.8; CF NFkB inh: -2.4; Shn3 3UTR inh: -13.4; LMP1 NFkB inh: -25.9; Peg3 promoter: -227.6

Results for CCCNC(=O)C1(C)CCCN(Cc2ccccc2F)C1 (stereo not drawn) ?
KKLEB tox: -1.4; CF NFkB inh: 13.1; Shn3 3UTR inh: -11.1; Peg3 promoter: -4.4

How did CCOc1ccc(CCNC(=O)COC(=O)COc2ccc(C#N)cc2)cc1OCC do in these assays?
KKLEB tox: -12.6; MITF TRPM1 inh: -7.9; CF NFkB inh: -4.0; Shn3 3UTR inh: 7.5; LMP1 NFkB inh: 4.6; Peg3 promoter: -0.5

What do the screens show for `CCN(CC)CCn1c(=N)n(CC(O)COc2ccccc2)c2ccccc21` (stereo not drawn)?
KKLEB tox: -28.0; MITF TRPM1 inh: 3.4; CF NFkB inh: 9.6; Shn3 3UTR inh: 13.1; LMP1 NFkB inh: -5.9; Peg3 promoter: 2.1

What do the screens show for `O=C(Nc1cccc(F)c1)C1CCN(C(=O)N2CCOc3ccccc32)CC1`?
KKLEB tox: -15.3; MITF TRPM1 inh: -6.7; CF NFkB inh: 12.3; Shn3 3UTR inh: -20.8; LMP1 NFkB inh: 84.2*; Peg3 promoter: 4.7

Results for CCOC(=O)c1ccc(N=c2sc(C(=O)OC)cc(=O)n2-c2ccc(C(=O)OCC)cc2)cc1 ?
KKLEB tox: -19.4; MITF TRPM1 inh: 30.4; CF NFkB inh: 16.6; Shn3 3UTR inh: 1.9; LMP1 NFkB inh: -1.9; Peg3 promoter: 98.9*

What do the screens show for `COc1cc(/C=C(\C#N)c2ccccn2)ccc1OCc1ccccc1Cl`?
KKLEB tox: -3.5; MITF TRPM1 inh: -9.8; CF NFkB inh: 9.6; Shn3 3UTR inh: 9.8; LMP1 NFkB inh: 70.4*; Peg3 promoter: -108.1

What do the screens show for `O=C1c2ccc3c4c(ccc(c24)C(=O)N1CCCCO)C(=O)N(CCCCO)C3=O`?
KKLEB tox: -1.9; MITF TRPM1 inh: 102.2*; CF NFkB inh: -29.4; Shn3 3UTR inh: 37.0; LMP1 NFkB inh: 12.4; Peg3 promoter: 48.6

What do the screens show for `CC(CNC(=O)CC[C@H]1O[C@@H](n2ccc(=O)[nH]c2=O)[C@H](O)[C@@H]1O)c1ccccc1` (stereo partly drawn)?
KKLEB tox: -6.9; CF NFkB inh: -4.8; Shn3 3UTR inh: -15.6; Peg3 promoter: 9.8

Results for O=C(CN(C1CCCCC1)S(=O)(=O)c1ccc(F)cc1)NCC1CCCO1 (stereo not drawn) ?
KKLEB tox: -94.6*; MITF TRPM1 inh: 85.9*; CF NFkB inh: 90.8*; Shn3 3UTR inh: 97.0*; LMP1 NFkB inh: -131.8; Peg3 promoter: 97.7*

How did COCCn1c(SCCN2CCOCC2)nc2c1c(=O)[nH]c(=O)n2C do in these assays?
KKLEB tox: 0.0; MITF TRPM1 inh: -0.5; CF NFkB inh: -5.7; Shn3 3UTR inh: -29.5; LMP1 NFkB inh: 76.5*; Peg3 promoter: 13.9

Results for CCOc1nc(OCC)c2[nH]c(C(=O)O)c(Br)c2n1 ?
KKLEB tox: -0.2; MITF TRPM1 inh: -3.2; CF NFkB inh: -3.8; Shn3 3UTR inh: -9.2; LMP1 NFkB inh: -4.2; Peg3 promoter: 2.6

Results for COCCOC(=O)N1CCCCC1c1cc(C(=O)NCc2ccc(Cl)c(Cl)c2)no1 (stereo not drawn) ?
KKLEB tox: -7.6; CF NFkB inh: 22.2; Shn3 3UTR inh: 22.2; Peg3 promoter: 15.3

How did Cc1ccc(N=C2SC(C(=O)Nc3ccc(OC(F)(F)F)cc3)C(N)=C2C(=O)Nc2c(C)cc(C)cc2C)cc1 (stereo not drawn) do in these assays?
KKLEB tox: -59.9*; MITF TRPM1 inh: 17.4; CF NFkB inh: 72.1*; Shn3 3UTR inh: 15.9; LMP1 NFkB inh: -2.2; Peg3 promoter: 30.0

Results for Cc1ccccc1N1CCN(C2CCCN(C(=O)CSc3ccccn3)C2)CC1 (stereo not drawn) ?
KKLEB tox: -9.2; CF NFkB inh: -7.9; Shn3 3UTR inh: 18.5; LMP1 NFkB inh: 6.7; Peg3 promoter: -8.7

Results for CC(=O)c1ccc(-c2cnc3c(NC=O)cc(-c4ccc(C(=O)N5CCOCC5)cc4)cn23)cc1 ?
KKLEB tox: -17.4; CF NFkB inh: 38.9; Shn3 3UTR inh: 14.6; Peg3 promoter: 42.4

How did CCN(CC)S(=O)(=O)c1ccc(C)c(NC(=S)N2CCN(C/C=C/c3ccccc3)CC2)c1 do in these assays?
KKLEB tox: 0.7; MITF TRPM1 inh: 51.8; CF NFkB inh: 4.2; Shn3 3UTR inh: 88.0*; LMP1 NFkB inh: 25.9; Peg3 promoter: 24.4

How did CCCCCC(=O)N1C[C@@H](n2cc(COC(=O)c3ccccc3)nn2)[C@H](O)C[C@@H]1c1ccc(C)cc1 do in these assays?
KKLEB tox: -1.5; CF NFkB inh: -13.6; Shn3 3UTR inh: 11.7; LMP1 NFkB inh: 0.1; Peg3 promoter: -1.6

What do the screens show for `Cc1ccc(-c2nn3c(C)nnc3s2)cc1NC(=O)c1ccc(-c2ccc(Cl)cc2Cl)o1`?
KKLEB tox: -32.4; MITF TRPM1 inh: 100.3*; CF NFkB inh: 16.1; Shn3 3UTR inh: 58.0; LMP1 NFkB inh: 0.2; Peg3 promoter: 103.3*

Screening results as filed in PubChem BioAssay.
